Measured values published in PubChem BioAssay (EPA / NIEHS).
Inconclusive results are not listed. Calls of active or inactive are those of the source. How the source made its calls: active means hit-call score of the fitted dose curve at least 0.9, where 1 is the maximum; inconclusive means response in the unintended direction; inactive means score below 0.9.

Tests used:
[1] = target: human CYP2D6, CYP2D6 (gene 1565) (UniProt P10635); experiment: NVS_ADME_hCYP2D6: NovaScreen (NVS) CYP450-related Enzyme Activity (ADME) Assay for human CYP2D6 (AID 2283107)
How it was run: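 Fluorescence readout of recombinant CYP2D6 (insect-cell derived) activity after 1 h incubation with test chemical. Acetonitrile served as baseline, loss-of-signal direction. Single-concentration duplicate screening at 10 uM preceded concentration-response retesting.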

[2] = target: human CYP2C9, CYP2C9 (gene 1559) (UniProt P11712); experiment: NVS_ADME_hCYP2C9: NovaScreen (NVS) CYP450-related Enzyme Activity (ADME) Assay for human CYP2C9 (AID 2283108)
Description: NVS_ADME_hCYP2C9 is a biochemical, single-readout assay that uses extracted gene-proteins from SF9 in a cell-free assay. Measurements were taken 0.75 hour after chemical dosing in a 96-well plate.NVS_ADME_hCYP2C9 is one of one assay component(s) measured or calculated from the NVS_ADME_hCYP2C9 assay. It is designed to make measurements of enzyme activity, a form of enzyme reporter, as detected with fluorescence intensity signals by Fluorescence technology.Data from the assay component NVS_ADME_hCYP2C9 was analyzed into 1 assay endpoint. This assay endpoint, NVS_ADME_hCYP2C9, was analyzed in the positive analysis fitting direction relative to Acetonitrile as the negative control and baseline of activity. Using a type of enzyme reporter, loss-of-signal activity can be used to understand changes in the enzymatic activity as they relate to the gene CYP2C9. Furthermore, this assay endpoint can be referred to as a primary readout, because this assay has produced multiple assay endpoints where this one serves a enzymatic activity function. To generalize the intended target to other relatable targets, this assay endpoint is annotated to the cyp intended target family, where the subfamily is xenobiotic metabolism. […]

[3] = target: Cytochrome P450 3A4 (Homo sapiens) (UniProt P08684); experiment: NVS_ADME_hCYP3A4: NovaScreen (NVS) CYP450-related Enzyme Activity (ADME) Assay for human CYP3A4 (AID 2283110)
How it was run: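 Compounds screened in duplicate at 10 uM, with follow-up concentration-response for actives, against insect-cell-expressed recombinant enzyme. Activity read by fluorescence 0.33 h after dosing; loss of signal versus acetonitrile control indicates inhibition.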

[4] = target: rat CYP2A2, Cyp2a2 (gene 24895) (UniProt P15149); experiment: NVS_ADME_rCYP2A2: NovaScreen (NVS) CYP450-related Enzyme Activity (ADME) Assay for rat CYP2A2 (AID 2283116)
How it was run: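 Compounds first tested in duplicate at 10 uM, then in singleton concentration series up to 20 uM when over threshold. Activity of the recombinant enzyme read by fluorescence at 0.2 h, normalised to acetonitrile vehicle.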

[5] = target: human Acid Phosphatase 1 (ACP1), ACP1 (gene 52) (UniProt P24666); experiment: NVS_ENZ_hACP1: NovaScreen (NVS) Enzymatic Assay for human Acid Phosphatase 1 (ACP1) (AID 2283136)
How it was run: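 Cell-free fluorescence read-out of phosphatase activity, substrate and product separated by mobility shift, taken 1.5 h after compound addition; protein produced in Sf9. Single 25 uM duplicate screen, followed by concentration series for actives, scored as signal loss relative to DMSO.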

[6] = target: human Caspase 5 (CASP5), CASP5 (gene 838) (UniProt P51878); experiment: NVS_ENZ_hCASP5: NovaScreen (NVS) Enzymatic Assay for human Caspase 5 (CASP5) (AID 2283137)
How it was run: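 Caspase 5 enzyme activity, detected as fluorescence signal loss, is measured in a biochemical format using E. coli-expressed protein. Reading occurs 2 hours post-dosing. Screening runs at 25 uM, with confirmed actives titrated to 50 uM maximum.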

[7] = target: human AKT serine/threonine Kinase 2 (AKT2), AKT2 (gene 208) (UniProt P31751); experiment: NVS_ENZ_hAKT2: NovaScreen (NVS) Enzymatic Assay for human AKT serine/threonine Kinase 2 (AKT2) (AID 2283141)
How it was run: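 Cell-free fluorescence/electrophoretic mobility shift readout of recombinant human AKT2 activity, 1 h after chemical dosing. Duplicate primary screen at 25 uM, then singleton concentration-response up to 50 uM; loss of signal versus DMSO baseline.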

Chain of Cytochrome P450 3A4 (Homo sapiens) (P08684 whole entry, looked up): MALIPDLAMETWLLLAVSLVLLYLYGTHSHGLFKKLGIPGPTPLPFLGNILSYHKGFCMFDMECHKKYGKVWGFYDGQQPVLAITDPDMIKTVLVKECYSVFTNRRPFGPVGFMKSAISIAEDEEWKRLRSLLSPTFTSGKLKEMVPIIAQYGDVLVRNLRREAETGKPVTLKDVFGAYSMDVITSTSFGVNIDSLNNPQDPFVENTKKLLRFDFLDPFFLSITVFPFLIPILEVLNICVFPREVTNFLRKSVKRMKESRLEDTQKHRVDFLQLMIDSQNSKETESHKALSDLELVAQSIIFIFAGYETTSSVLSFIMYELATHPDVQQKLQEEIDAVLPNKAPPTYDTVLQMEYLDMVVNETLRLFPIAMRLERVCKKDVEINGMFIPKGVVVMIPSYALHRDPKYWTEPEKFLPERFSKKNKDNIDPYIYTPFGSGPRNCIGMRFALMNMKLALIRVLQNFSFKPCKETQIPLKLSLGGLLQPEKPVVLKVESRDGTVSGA
Chain of human CYP2D6, CYP2D6 (gene 1565) (P10635 whole entry, looked up): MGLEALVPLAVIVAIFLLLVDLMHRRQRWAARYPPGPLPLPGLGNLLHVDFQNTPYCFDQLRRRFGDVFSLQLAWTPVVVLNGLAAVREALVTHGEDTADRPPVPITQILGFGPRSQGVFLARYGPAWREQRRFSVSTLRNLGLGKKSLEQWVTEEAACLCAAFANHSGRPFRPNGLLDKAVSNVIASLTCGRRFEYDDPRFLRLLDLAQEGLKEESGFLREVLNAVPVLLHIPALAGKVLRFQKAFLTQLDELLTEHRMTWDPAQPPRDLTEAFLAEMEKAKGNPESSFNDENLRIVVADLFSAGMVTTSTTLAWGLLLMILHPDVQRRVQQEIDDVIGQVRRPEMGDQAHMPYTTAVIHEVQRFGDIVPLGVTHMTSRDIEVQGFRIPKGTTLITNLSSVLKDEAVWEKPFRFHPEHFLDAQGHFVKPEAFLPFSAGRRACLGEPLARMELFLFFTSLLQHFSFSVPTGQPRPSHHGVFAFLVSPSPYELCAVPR
Chain of human Acid Phosphatase 1 (ACP1), ACP1 (gene 52) (P24666 whole entry, looked up): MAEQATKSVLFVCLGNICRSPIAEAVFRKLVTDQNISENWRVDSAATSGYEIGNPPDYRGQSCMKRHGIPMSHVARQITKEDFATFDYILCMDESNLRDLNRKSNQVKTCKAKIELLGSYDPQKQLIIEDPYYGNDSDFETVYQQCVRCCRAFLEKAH
Chain of human Caspase 5 (CASP5), CASP5 (gene 838) (P51878 whole entry, looked up): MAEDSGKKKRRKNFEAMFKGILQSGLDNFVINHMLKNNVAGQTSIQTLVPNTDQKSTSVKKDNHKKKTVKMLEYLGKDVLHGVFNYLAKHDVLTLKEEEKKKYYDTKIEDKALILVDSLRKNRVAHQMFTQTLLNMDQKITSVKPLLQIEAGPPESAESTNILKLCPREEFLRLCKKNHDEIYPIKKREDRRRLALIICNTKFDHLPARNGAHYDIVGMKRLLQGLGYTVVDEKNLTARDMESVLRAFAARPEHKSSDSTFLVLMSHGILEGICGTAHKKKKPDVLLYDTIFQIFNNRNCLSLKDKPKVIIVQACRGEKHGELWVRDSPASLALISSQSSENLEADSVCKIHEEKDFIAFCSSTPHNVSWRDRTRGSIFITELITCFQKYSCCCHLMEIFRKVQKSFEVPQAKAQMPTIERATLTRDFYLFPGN
Chain of human CYP2C9, CYP2C9 (gene 1559) (P11712 whole entry, looked up): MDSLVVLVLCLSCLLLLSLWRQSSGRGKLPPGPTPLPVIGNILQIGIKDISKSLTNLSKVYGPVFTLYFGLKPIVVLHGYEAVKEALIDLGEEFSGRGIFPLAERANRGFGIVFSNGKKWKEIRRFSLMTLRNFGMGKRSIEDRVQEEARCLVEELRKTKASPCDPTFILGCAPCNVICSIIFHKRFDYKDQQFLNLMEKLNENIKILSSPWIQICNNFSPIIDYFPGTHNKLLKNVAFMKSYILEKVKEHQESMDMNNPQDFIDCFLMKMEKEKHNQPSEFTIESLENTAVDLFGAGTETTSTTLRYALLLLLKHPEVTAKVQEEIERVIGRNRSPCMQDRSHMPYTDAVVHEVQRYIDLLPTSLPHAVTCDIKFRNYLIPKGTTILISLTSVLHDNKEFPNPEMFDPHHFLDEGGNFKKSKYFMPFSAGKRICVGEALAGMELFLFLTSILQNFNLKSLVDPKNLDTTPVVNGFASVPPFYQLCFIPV
Chain of human AKT serine/threonine Kinase 2 (AKT2), AKT2 (gene 208) (P31751 whole entry, looked up): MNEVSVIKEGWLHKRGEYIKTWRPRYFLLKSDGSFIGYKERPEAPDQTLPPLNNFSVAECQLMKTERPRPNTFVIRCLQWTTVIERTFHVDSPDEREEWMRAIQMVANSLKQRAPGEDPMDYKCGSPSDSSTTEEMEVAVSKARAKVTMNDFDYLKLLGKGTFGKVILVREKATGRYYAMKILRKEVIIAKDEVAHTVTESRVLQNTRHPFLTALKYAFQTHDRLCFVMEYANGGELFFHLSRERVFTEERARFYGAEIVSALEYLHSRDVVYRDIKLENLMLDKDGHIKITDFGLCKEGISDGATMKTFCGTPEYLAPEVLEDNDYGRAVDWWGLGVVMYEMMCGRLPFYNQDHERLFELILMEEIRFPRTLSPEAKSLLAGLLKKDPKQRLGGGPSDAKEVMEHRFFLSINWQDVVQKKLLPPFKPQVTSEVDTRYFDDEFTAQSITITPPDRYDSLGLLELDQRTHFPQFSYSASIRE
Chain of rat CYP2A2, Cyp2a2 (gene 24895) (P15149 whole entry, looked up): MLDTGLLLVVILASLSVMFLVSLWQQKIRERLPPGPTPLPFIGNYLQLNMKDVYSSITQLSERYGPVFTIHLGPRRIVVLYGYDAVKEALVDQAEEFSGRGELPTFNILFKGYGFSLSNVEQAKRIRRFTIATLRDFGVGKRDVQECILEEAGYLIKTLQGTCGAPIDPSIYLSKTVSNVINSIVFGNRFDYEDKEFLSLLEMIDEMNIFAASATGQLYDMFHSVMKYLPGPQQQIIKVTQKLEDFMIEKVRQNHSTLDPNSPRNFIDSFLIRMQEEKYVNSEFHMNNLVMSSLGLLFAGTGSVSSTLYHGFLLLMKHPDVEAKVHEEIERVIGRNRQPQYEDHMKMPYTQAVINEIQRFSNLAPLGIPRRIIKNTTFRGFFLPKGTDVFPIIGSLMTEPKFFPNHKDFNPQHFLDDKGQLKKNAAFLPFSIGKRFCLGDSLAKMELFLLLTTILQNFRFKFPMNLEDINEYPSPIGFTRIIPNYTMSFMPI

SMILES: CCCCCCCCCCCCCCCCCC[N+](C)(C)Cc1ccccc1
- AC50 [1]: 0.425 µM (active)

SMILES: c1cc[nH]c1
- outcome [1]: inactive

SMILES: CC1=NN(c2ccccc2)C(=O)C1
- AC50 [2]: 3.06 µM (active)

SMILES: CC(C)C=O
- AC50 [3]: 5 µM (active)

SMILES: CCCCC(CC)C(=O)OCCOCCOCCOCCOC(=O)C(CC)CCCC (stereo unspecified)
- outcome [3]: inactive

SMILES: NC(=NCCCCCCN=C(N)/N=C(\N)Nc1ccc(Cl)cc1)/N=C(\N)Nc1ccc(Cl)cc1
- AC50 [4]: 2.84 µM (active)

SMILES: CCCCC(CC)C(=O)O (stereo unspecified)
- outcome [5]: inactive

SMILES: CCCCCCCCCCCCOS(=O)(=O)O
- outcome [5]: inactive
- AC50 [6]: 25 µM (active)
- AC50 [7]: 32.9 µM (active)

SMILES: Cc1[nH]nc2c1N=C(c1ccccc1Cl)c1cc([N+](=O)[O-])ccc1N2
- outcome [6]: inactive
